Screening data from PubChem BioAssay.
Only some compounds are listed: those with a hit (about 4.7% of all), similar ones and a draw of the others.
tim23-1 inh = growth inhibitors of tim23-1 mutant yeast, primary screen, luminescence, uHTS; S. cerevisiae tim23-1 growth, BacTiter-Glo luminescence, 24 h; inhibition, % at 20 µM; 330,000 compounds, 1.3% hits;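 active means growth inhibition of the mutant yeast at or above 50%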;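 further: temperature-sensitive mutant grown at 25 °C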
PfHsp90 yeast 2 = growth inhibition of PfHsp90-expressing yeast, primary screen, antimalarial PfHsp90 inhibitor project, S. cerevisiae, BacTiter-Glo luminescence, single point, set 2 | BacTiter-Glo ATP, 48 h; yeast lacking PDR1 and PDR3 efflux regulators | inhibition, % at 9.4 µM | 310,000 compounds, 0.32% hits | AID 504621, 2011;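 active means every replicate shows inhibition above about 80%, whatever the replicate mean, limit read from the data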
TIM10 inh = growth inhibitors of isogenic TIM10 control yeast, primary screen, counter-screen for tim10-1 yeast inhibitor project, luminescence, uHTS | S. cerevisiae TIM10 strain growth, BacTiter-Glo luminescence, 24 h | inhibition, % at 10 µM | 330,000 compounds, 1.4% hits | AID 463195, 2010;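 active means inhibition of 40% or more at the single tested concentration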;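 further: wild-type TIM10 isogenic control strain grown at permissive 25 °C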
tim10-1 inh = growth inhibitors of tim10-1 mutant yeast, primary screen, luminescence, uHTS | 330,000 compounds, 2.2% hits | AID 463190, 2010 | inhibition, % at 20 µM | S. cerevisiae tim10-1 ts strain growth, BacTiter-Glo, 24 h;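 active means inhibition of at least 40%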;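 further: mutant grown at 25 °C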
EBI2 antag = EBI2 receptor antagonists, beta-arrestin recruitment, primary screen, cell-based, luminescence, 7a,25-OHC stimulation, uHTS; G-protein coupled receptor 183 (Homo sapiens), P32249; 7a,25-OHC stimulated; inhibition, % at 5 µM; 360,000 compounds, 0.81% hits; AID 651636, 2012; in the data active means inhibition above about 38%;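 further: enzyme fragment complementation signal reports receptor beta-arrestin coupling in cells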
Target sequence (P32249 whole entry, looked up, the tested form may be a part): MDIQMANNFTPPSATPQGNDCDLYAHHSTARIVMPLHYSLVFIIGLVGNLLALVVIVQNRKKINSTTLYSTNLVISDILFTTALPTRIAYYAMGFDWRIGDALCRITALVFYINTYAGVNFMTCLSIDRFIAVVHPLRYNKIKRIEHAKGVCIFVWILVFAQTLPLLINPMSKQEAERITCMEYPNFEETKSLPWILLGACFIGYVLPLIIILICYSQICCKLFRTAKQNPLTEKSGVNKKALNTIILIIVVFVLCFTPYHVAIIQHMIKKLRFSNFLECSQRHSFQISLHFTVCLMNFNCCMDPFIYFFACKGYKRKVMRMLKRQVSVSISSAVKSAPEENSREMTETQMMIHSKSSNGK
SKKanGAS inh = S. pyogenes SKKanGAS growth inhibitors in kanamycin, primary screen, streptokinase expression inhibitor project, SKKanGAS strain, BacTiter-Glo luminescence; 6 h; inhibition, % at 7.5 µM; 300,000 compounds, 1.3% hits;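 active means mean replicate score, as percent of positive control median, at least 50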;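 further: strain carries kanamycin resistance gene driven by streptokinase promoter and grows in 40 µg/ml kanamycin; loss of luminescence reflects streptokinase promoter inhibition or plain growth inhibition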
tim23-1 conf = tim23-1 mutant yeast growth inhibitors, confirmation, luminescence, single concentration. shares compounds with tim23-1 inh. S. cerevisiae tim23-1 growth, BacTiter-Glo luminescence, 24 h. inhibition, % at 20 µM. 4,400 compounds, 83% hits. AID 463218, 2010;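 active means inhibition above about 39% in either of two replicate wells at 20 µM, limit read from the data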;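 further: temperature-sensitive tim23-1 mutant grown at 25 °C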
Numbers stand for hits; i = inactive; ? = inconclusive; nt = no result shown.

SMILES | tim23-1 inh | PfHsp90 yeast 2 | TIM10 inh | tim10-1 inh | EBI2 antag | SKKanGAS inh | tim23-1 conf
CC1CCN(S(=O)(=O)c2ccc(NC(=O)c3ccccc3F)cc2)CC1 | 52 | i | i | i | i | i | 45
O=C(CSc1ncccn1)N1CCN(S(=O)(=O)c2ccccc2)CC1 | i | i | i | i | i | i | nt
CCOC(=O)c1cccc(NC(=O)CCc2ccccc2)c1 | 61 | nt | i | i | i | i | i
CC1CCN(c2ccc(-c3cccs3)nn2)CC1 | 68 | i | i | i | i | i | 72
Clc1ccccc1CSc1nnc(-c2ccccn2)n1Cc1ccco1 | 52.2 | i | i | i | i | i | 53.8
O=C(Nc1ccc2c(c1)OCCO2)c1cccc(Cl)c1 | 51 | i | i | i | i | i | 57
CC1(C)CC(=O)C=C(c2cccc(Cl)c2O)C1 | 59.5 | i | i | i | i | nt | 53.3
O=C(NCCNC(=O)c1ccc(-c2cc(Cl)ccc2Cl)o1)c1cnccn1 | nt | nt | nt | nt | i | nt | nt
O=C(NCc1cc(Cl)cc(Cl)c1)c1csc([C@@H]2C[C@H](O)[C@@H](CO)O2)n1 | nt | nt | nt | nt | i | nt | nt
CCOC(=O)C1=CCN(S(=O)(=O)c2ccccc2F)C1c1cccc(Cl)c1 (stereo not drawn) | nt | nt | nt | nt | i | nt | nt
Cc1ccc2occ(/C=N/NC(=O)c3ccncc3)c(=O)c2c1 | 51 | i | i | i | i | i | 51
OCCC1CN(Cc2nc3ccccc3s2)CCN1CCc1ccccc1 (stereo not drawn) | i | i | i | i | i | i | nt
O=c1c2ccccc2oc2c1ccc1ccccc12 | 55 | i | i | i | i | nt | i
O=C(N/N=C/c1ccc([N+](=O)[O-])s1)c1ccccc1Br | 77 | i | i | i | i | i | 64
COc1ccccc1Nc1nc(N)nc(CSC(=S)N2CCC(C)CC2)n1 | 50 | i | i | i | i | i | i
CSc1cccc(NC(=O)C(C)NS(=O)(=O)c2ccc(F)cc2)c1 (stereo not drawn) | i | i | i | i | i | i | nt
Cc1ccc2occ(/C=N/NC(=O)c3ccccc3O)c(=O)c2c1 | 53 | i | i | i | i | i | 51
CCOc1ccccc1Nc1nc(-c2sc(NC(=O)c3ccco3)nc2C)cs1 | i | i | i | i | i | i | nt
O=c1oc2cc(O)c(Cl)cc2c2ccccc12 | i | i | i | i | i | i | nt
Cc1ccc(-c2nnc(OCc3cccnc3)c3ccccc23)cc1 | 53.1 | nt | i | i | i | i | 54.0
Cc1ccc(NNC(=O)Nc2ccc(Cl)cc2)nn1 | i | i | i | i | i | i | nt
Cn1c(C=O)c(-c2ccc3cc[nH]c3c2)c2ccccc21 | 64 | i | i | i | i | nt | 55
Nc1c(C(=O)Nc2ccc3c(c2)OCCO3)nnn1Cc1ccccc1Cl | 66 | 83 | i | i | i | i | 42
O=C(NCC1CCCCC1)C1(CC2CC(c3ccc(Cl)cc3)=NO2)CCNCC1 (stereo not drawn) | i | i | i | i | i | i | nt
CNc1nc(NC)c2cn[nH]c2n1 | nt | i | nt | nt | i | nt | nt
CCCC(NC(=S)NCC1CCCO1)C12CC3CC(CC(C3)C1)C2 (stereo not drawn) | 51 | i | i | i | i | ? | 51
CCOC(=O)CC/C(=N\NC(N)=O)c1ccc(OC)c(Cl)c1 | i | i | i | i | i | i | nt
Nc1ccc(O)c2c1C(=O)c1ccccc1C2=O | 53 | i | i | i | i | i | 55
CCN(CC)CCn1c(SCC(=O)Nc2ccc(F)cc2)nc2c(sc3ccccc32)c1=O | i | nt | i | i | nt | i | nt
CCSc1nnc(NC(=O)c2cnccn2)s1 | i | nt | i | i | nt | i | nt
